The text below walks through data of PubChem BioAssay (EPA / NIEHS).

Activity calls are given as the source filed them. Rule for the calls: active = hit-call score of the fitted dose curve at least 0.9, where 1 is the maximum; inactive = score below 0.9.

A short description of the assay: BSK_3C_Vis: BioMAP Diversity Plus: 3C Assay for Morphology Visualization (AID 2283025).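 Note: fitted both ways so gain or loss versus DMSO counts.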 The note with it: primary human endothelial cells (HUVEC). How it is done:
BSK_3C is a cell-based, multiplexed-readout assay that uses umbilical vein endothelium, a human vascular primary cell, with measurements taken at 24 hours after chemical dosing in a 96-well plate.BSK_3C_Vis is an assay component measured in the BSK_3C assay. It measures NA related to cell morphology using light microscopy technology.Data from the assay component BSK_3C_Vis was analyzed into 1 assay endpoint. This assay endpoint, BSK_3C_Vis, was analyzed with bidirectional fitting relative to DMSO as the negative control and baseline of activity. Using a type of morphology reporter, gain or loss-of-signal activity can be used to understand changes in the background control. Furthermore, this assay endpoint can be referred to as a secondary readout, because this assay has produced multiple assay endpoints where this one serves a background control function. To generalize the intended target to other relatable targets, this assay endpoint is annotated to the cell morphology intended target family, where the subfamily is cell conformation.
The levels of cell surface (or secreted, indicated by the prefix "s") biomarker endpoints were measured by ELISA. Overt cytotoxicity to cells in confluent adherent cultures (all systems other than the BT system) was assessed by measuring total protein levels using sulforhodamine B (SRB) staining in parallel cultures at the time of biomarker measurements, indicated as SRB endpoints. For proliferation assays for adherent cell types, individual cell types are cultured at sub-confluence and relative cell numbers quantified by SRB staining at time points optimized for each system (48 h: 3C and CASM3C systems; 72 h: BT and HDF3CGF systems; 96 h: SAg system). SRB was performed by staining cells with 0.1% SRB after fixation with 10% TCA and reading wells at 560 nm.Viability and proliferation of PBMC (T cells) was quantified by Alamar Blue reduction for the SAg and BT systems. For PBMC viability (referred to as PBMC Cytotoxicity within the assay endpoint names), cells were plated (75,000/well in a 96-well plate) and then chemical samples added for 1 h before addition of activators, SEB and TSST-1 (20 ng/mL final concentration each). Cells were incubated for 90 h. Then, Alamar Blue (20 uL/well) (Invitrogen, Cat DAL1100) was added for 6 h, and the plates were read with a fluorescence microplate reader at 546/580 nm (excitation/emission). For PBMC proliferation, cells were plated and activated as above but incubated for only 16 h prior to addition of Alamar Blue. Plates were read after 6 h.
Turning to `CNS(=O)(=O)c1cc(C(=O)N2CCC(CCN3C4CCC3CC(n3c(C)nc5ccccc53)C4)(c3cccc(F)c3)CC2)c(Cl)cc1F` (stereo not given), the AC50 was 15.2 µM (active).
With `CC(C)=CCCC(C)=CC=O`, the result was inactive.
In the case of `Cc1ccc(N)cc1O`, the outcome was inactive.
As to `CCOCCOCCOCCO`, the outcome was inactive.
Consider `CCOc1cccc(-n2cc(C(=O)N3CCN(c4cc(C(=O)O)c5ccccc5c4)CC3)nc2-c2ccc(C)cc2)c1`, for which the concentration at half-maximal activity (AC50) is 38 µM (active).
In the case of `CC(=O)OC[C@H]1O[C@@](COC(C)=O)(O[C@H]2O[C@H](COC(C)=O)[C@@H](OC(C)=O)[C@H](OC(C)=O)[C@H]2OC(C)=O)[C@@H](OC(C)=O)[C@@H]1OC(C)=O`, the result was inactive.
Take `CCn1nc(Cc2ccccc2)cc1C1CCN(C[C@H]2C[C@H](N(C)[C@@H](C(=O)O)C(C)C)C[C@@H]2c2cccc(F)c2)CC1`: the outcome was inactive.
Turning to `CCCCCCc1ccc(O)cc1O`, the half-maximal activity concentration (AC50) was 39.8 µM (active).
In the case of `CC(C)=CCC/C(C)=C/CO`, the result was inactive.
Regarding `Cn1c(=O)cc(Oc2ccc(F)cc2F)c2cnc(NCC(C)(C)O)nc21`, the outcome was inactive.
Consider `CC(C)=CCCC(C)CCO` (stereo not given), for which the outcome was inactive.
As for `CCCCC(CC)COC(=O)c1ccc(C(=O)OCC(CC)CCCC)cc1` (stereo not given), the outcome was inactive.
Still for that read-out and setting: the entry for `Cc1ccc(C)c(O)c1` is “inactive”; for `Nc1nc2ncc(CNc3ccc(C(=O)N[C@@H](CCC(=O)O)C(=O)O)cc3)nc2c(=O)[nH]1` it is “inactive”.
As to `COc1ccc2sc(C(=O)Nc3nnn[nH]3)c(OC(C)C)c2c1`, the AC50 is 21.9 µM (active).
Consider `CC/C(=C\C(=N/O)C(N)=O)C(C)[N+](=O)[O-]` (stereo not given), for which the result was inactive.
The same measure, in the same setting: to `CCNc1ccccc1` belongs “inactive”.
The same measure, in the same setting: to `CC(=O)c1ccc2c(c1)[C@H](NC(=O)c1ccc(F)cc1)[C@@H](O)C(C)(C)O2` belongs “inactive”.
Turning to `COC(=O)c1c(Cl)c(Cl)c(C(=O)OC)c(Cl)c1Cl`, the AC50 was 39 µM (active).
Turning to `CC(C)CCCCCCOC(=O)c1ccc(C(=O)OCCCCCCC(C)C)c(C(=O)OCCCCCCC(C)C)c1`, the outcome was inactive.
`CC[C@H](C)C(=O)O[C@H]1C[C@@H](C)C=C2C=C[C@H](C)[C@H](CC[C@@H]3C[C@@H](O)CC(=O)O3)[C@H]21`: the AC50 is 28.3 µM (active).
Consider `Cc1ccc(S(=O)(=O)O)cc1C`, for which the outcome was inactive.
Take `On1ccccc1=S`: the AC50 is 38.4 µM (active).
With `COC(=O)c1ccccc1O`, the outcome was inactive.
Consider `Oc1ccc2c(c1)-c1ccccc1C2`, for which the half-maximal activity concentration (AC50) is 39 µM (active).
As to `CC[C@H]1CC[C@H](NCc2cc3c(cc2OC)[C@H]2C[C@H]2C(=O)N3C)[C@H](c2ccccc2)N1`, the result was inactive.
Same read-out and setting: to `COCCOCCOCCOC` belongs “inactive”; to `CCCCCCCCCCCCc1ccccc1`, “inactive”.
For the compound `Fc1ccccc1[C@@H](F)COC1CCC(Nc2ncnc3[nH]ncc23)CC1` (stereo not given in full), the AC50 is 39 µM (active).
In the case of `CCCCCCCCCCCCCCCO`, the AC50 is 37.3 µM (active).
As for `CC(O)CN(CCN(CC(C)O)CC(C)O)CC(C)O` (stereo not given), the outcome was inactive.
Same read-out and setting: to `O=C(OC[C@H]1O[C@@H](OC(=O)c2cc(O)c(O)c(OC(=O)c3cc(O)c(O)c(O)c3)c2)[C@H](OC(=O)c2cc(O)c(O)c(OC(=O)c3cc(O)c(O)c(O)c3)c2)[C@@H](OC(=O)c2cc(O)c(O)c(OC(=O)c3cc(O)c(O)c(O)c3)c2)[C@@H]1OC(=O)c1cc(O)c(O)c(OC(=O)c2cc(O)c(O)c(O)c2)c1)c1cc(O)c(O)c(OC(=O)c2cc(O)c(O)c(O)c2)c1` belongs “inactive”.
For `O=P(OC(CCl)CCl)(OC(CCl)CCl)OC(CCl)CCl`, the AC50 is 39 µM (active).
Take `CCN(C(=O)c1cc(C)cc(OC[C@H](C)Nc2ccncc2)c1)C(C)C`: the outcome was inactive.
On the same count and under the same terms, the entry for `O=C(O)c1cc(N=Nc2ccc(S(=O)(=O)Nc3ccccn3)cc2)ccc1O` is “inactive”; for `O=C(O)c1cccc(Oc2ccccc2)c1` it is “inactive”.
As for `COc1cccc(-c2ccc(/C=C\CN3CCCCCC3)cc2Cl)c1`, the AC50 is 14.9 µM (active).
As to `CNCc1ccc(NC(=O)c2c[nH]c3c2C(=O)CCC3)cc1`, the result was inactive.
On to `CCc1cc(SCc2sc(-c3ccc(C(F)(F)F)cc3)nc2CN2CCN(c3ccc(OC)cc3)CC2)ccc1OCC(=O)O`, for which the AC50 was 14.5 µM (active).
On to `Cn1c(=O)c2c(ncn2C)n(C)c1=O`, for which the result was inactive.
